{"source": "PubChem BioAssay AID1159580", "about": "(chemical genetic matrix, 2015)", "assay": "chemical genetic growth profiling, strain panel (AID 1159580);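 further: tested at 20 µM; growth read once vehicle control cultures reached saturation at 30 °C; 1 = growth at the plate median or of vehicle wells; lower values mean less growth of the strain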", "settings": "S. cerevisiae deletion strains, growth OD", "note": "Hit rate of the full screen: of about 5,500 compounds, about 2,000 (36%) were called active. Roughly 18% stayed inconclusive and do not appear here. This is one part of the list. Values without a mark were called inactive. No stated cut-off is given here; in the data, active means normalized growth mostly below about 0.91 (no sharp cut-off); inconclusive means no clear call, values can overlap the other calls; inactive means mostly above about 0.92."}
{"smiles": "Cc1cccc(N(C)C(=S)Oc2ccc3ccccc3c2)c1", "values": [{"measurement": "normalized growth", "setting": "locus YJR075W, strain HOC1, hits give low values", "value": 0.971}, {"measurement": "normalized growth", "setting": "locus YKL009W, strain mrt4, hits give low values", "value": 0.99}, {"measurement": "normalized growth", "setting": "locus YKL068W, hits give low values", "value": 0.981}, {"measurement": "normalized growth", "setting": "locus YKL085W, strain MDH1 (second series), hits give low values", "value": 0.979}, {"measurement": "normalized growth", "setting": "locus YKL085W, strain MDH1, hits give low values", "value": 0.979}, {"measurement": "normalized growth", "setting": "locus YKL160W, strain elf1, hits give low values", "value": 0.947}, {"measurement": "normalized growth", "setting": "locus YKL190W, strain CNB1, hits give low values", "value": 0.983}, {"measurement": "normalized growth", "setting": "locus YKR001C, strain vps1, hits give low values", "value": 1.01}, {"measurement": "normalized growth", "setting": "locus YKR026C, strain gcn3, hits give low values", "value": 1}, {"measurement": "normalized growth", "setting": "locus YKR091W, strain srl3, hits give low values", "value": 0.993}, {"measurement": "normalized growth", "setting": "locus YLL001W, strain dnm1, hits give low values", "value": 0.994}, {"measurement": "normalized growth", "setting": "locus YLL026W, hits give low values", "value": 0.985}, {"measurement": "normalized growth", "setting": "locus YLL041C, strain sdh2, hits give low values", "value": 0.987}, {"measurement": "normalized growth", "setting": "locus YLR027C, strain aat2, hits give low values", "value": 0.99}, {"measurement": "normalized growth", "setting": "locus YLR039C, strain RIC1, hits give low values", "value": "1.46 [resistant] (active)"}, {"measurement": "normalized growth", "setting": "locus YLR058C, strain SHM2, hits give low values", "value": 0.972}, {"measurement": "normalized growth", "setting": "locus YLR102C, strain apc9, hits give low values", "value": 0.979}, {"measurement": "normalized growth", "setting": "locus YLR113W, strain HOG1, hits give low values", "value": 0.91}, {"measurement": "normalized growth", "setting": "locus YLR221C, strain rsa3, hits give low values", "value": 1.02}, {"measurement": "normalized growth", "setting": "locus YLR258W, strain gsy2, hits give low values", "value": 0.974}, {"measurement": "normalized growth", "setting": "locus YLR262C, strain YPT6 (second series), hits give low values", "value": 1.13}, {"measurement": "normalized growth", "setting": "locus YLR262C, strain YPT6, hits give low values", "value": "1.48 [resistant] (active)"}, {"measurement": "normalized growth", "setting": "locus YLR268W, strain sec22, hits give low values", "value": 0.971}, {"measurement": "normalized growth", "setting": "locus YLR320W, strain mms22, hits give low values", "value": 0.98}, {"measurement": "normalized growth", "setting": "locus YLR330W, strain CHS5, hits give low values", "value": 0.984}, {"measurement": "normalized growth", "setting": "locus YLR342W, strain FKS1 (second series), hits give low values", "value": 0.995}, {"measurement": "normalized growth", "setting": "locus YLR342W, strain FKS1, hits give low values", "value": 1.01}, {"measurement": "normalized growth", "setting": "locus YLR357W, strain rsc2, hits give low values", "value": 0.999}, {"measurement": "normalized growth", "setting": "locus YLR370C, strain arc18, hits give low values", "value": 1.01}, {"measurement": "normalized growth", "setting": "locus YLR371W, strain rom2, hits give low values", "value": 0.947}, {"measurement": "normalized growth", "setting": "locus YLR384C, strain iki3, hits give low values", "value": 0.995}, {"measurement": "normalized growth", "setting": "locus YLR418C, strain cdc73, hits give low values", "value": 0.904}, {"measurement": "normalized growth", "setting": "locus YML016C, strain PPZ1, hits give low values", "value": 0.998}, {"measurement": "normalized growth", "setting": "locus YML032C, strain rad52, hits give low values", "value": 0.991}, {"measurement": "normalized growth", "setting": "locus YML120C, strain ndi1, hits give low values", "value": 1}, {"measurement": "normalized growth", "setting": "locus YML124C, strain tub3, hits give low values", "value": 0.969}, {"measurement": "normalized growth", "setting": "locus YMR058W, strain fet3, hits give low values", "value": 0.994}, {"measurement": "normalized growth", "setting": "locus YMR078C, strain ctf18, hits give low values", "value": 0.965}, {"measurement": "normalized growth", "setting": "locus YMR125W, strain sto1, hits give low values", "value": 0.988}, {"measurement": "normalized growth", "setting": "locus YMR129W, hits give low values", "value": 0.991}, {"measurement": "normalized growth", "setting": "locus YMR205C, strain PFK2, hits give low values", "value": 0.952}, {"measurement": "normalized growth", "setting": "locus YMR223W, strain ubp8, hits give low values", "value": 0.955}, {"measurement": "normalized growth", "setting": "locus YMR231W, strain pep5, hits give low values", "value": 1.03}, {"measurement": "normalized growth", "setting": "locus YMR263W, strain SAP30, hits give low values", "value": 0.958}]}
